± gives the standard deviation of the averaged measurements. The full ranking holds about 33,000 sequences; the median of “E-score (rank enrichment, -0.5 to 0.5)” is about -0.0068, and the highest 2% start at about 0.24. Many of the other results were omitted from the sample, so the highest values are more common in it than they were.
These sequences were tested on muMax20 (Max(13-93) K31hArg/K57hArg, M65Nle) (assay: PBM 8-mer E-score (E-score (rank enrichment, -0.5 to 0.5)); higher = stronger preferential binding).
Experimental: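 Protein binding microarray (universal PBM chip covering all 10-mers in fixed probe flanks) with chemically synthesized human Max(13-93) bHLH-LZ analogs (not full-length Max) bearing noncanonical residues (hArg, Tha, Aib, Nle at 65) and aromatic Cys staples. Read-out per 8-mer (and its reverse complement): E-score (rank-based enrichment, -0.5 to 0.5) and Z-score of median probe intensity.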
In the case of AATCTTGC, the “PBM 8-mer E-score” value is reported as -0.066 ± 0.042. In the case of ATCAACAT, the “PBM 8-mer E-score” value is reported as 0.241 ± 0.022. With CGCGTGAC the “PBM 8-mer E-score” value was 0.268 ± 0.12. AGTTGGGG was tested, and the “PBM 8-mer E-score” value was 0.0207 ± 0.062. With CATTCGGG the “PBM 8-mer E-score” value was -0.0351 ± 0.075. For AAAGTCTG, the “PBM 8-mer E-score” value was 0.032 ± 0.042. In the case of ATAGAAAT, the “PBM 8-mer E-score” value is reported as 0.15 ± 0.089. GATTAGAA was tested, and the “PBM 8-mer E-score” value was 0.0438 ± 0.032. With CTGAATAC the “PBM 8-mer E-score” value was -0.0332 ± 0.1. ACCGAAAC was tested, and the “PBM 8-mer E-score” value was -0.0608 ± 0.064. With GGTTTATA the “PBM 8-mer E-score” value was 0.051 ± 0.032. For ATAAATAG, the “PBM 8-mer E-score” value was 0.167 ± 0.075. For CGTAACTC, the “PBM 8-mer E-score” value was -0.0982 ± 0.11. With CTGTAATA the “PBM 8-mer E-score” value was 0.175 ± 0.023. ACATACAC was tested, and the “PBM 8-mer E-score” value was 0.165 ± 0.057. GTATAAAA was tested, and the “PBM 8-mer E-score” value was 0.288 ± 0.072. With GGTCCACA the “PBM 8-mer E-score” value was -0.0698 ± 0.11. For ACGTGACT, the “PBM 8-mer E-score” value was 0.234 ± 0.088. With CTGAGCAC the “PBM 8-mer E-score” value was -0.0319 ± 0.049. ATAACTAA was tested, and the “PBM 8-mer E-score” value was 0.245 ± 0.0085. AGAGTAAG was tested, and the “PBM 8-mer E-score” value was 0.117 ± 0.059. ATCGCACA was tested, and the “PBM 8-mer E-score” value was 0.0937 ± 0.045. ACCGCCCC was tested, and the “PBM 8-mer E-score” value was 0.0617 ± 0.15. CACGTGTC was tested, and the “PBM 8-mer E-score” value was 0.448 ± 0.053. With CCTTTTTA the “PBM 8-mer E-score” value was 0.0863 ± 0.063. In the case of ACGCACAA, the “PBM 8-mer E-score” value is reported as 0.0465 ± 0.071. TAATACTA was tested, and the “PBM 8-mer E-score” value was 0.252 ± 0.0039. With GCCGACAA the “PBM 8-mer E-score” value was -0.268 ± 0.068. AGTACACA was tested, and the “PBM 8-mer E-score” value was 0.22 ± 0.037. For GAATGTGA, the “PBM 8-mer E-score” value was 0.0628 ± 0.06. With CAGATCAA the “PBM 8-mer E-score” value was -0.0923 ± 0.011. In the case of ACATTTAG, the “PBM 8-mer E-score” value is reported as 0.136 ± 0.066. For TGGTTACA, the “PBM 8-mer E-score” value was 0.0957 ± 0.036. GAAAACAC was tested, and the “PBM 8-mer E-score” value was 0.0158 ± 0.069. With CCATCATA the “PBM 8-mer E-score” value was 0.0385 ± 0.12. In the case of TAATATGA, the “PBM 8-mer E-score” value is reported as 0.221 ± 0.017. With AATAAATT the “PBM 8-mer E-score” value was 0.213 ± 0.037. With CCATATAA the “PBM 8-mer E-score” value was 0.225 ± 0.044. For CCCCCGCC, the “PBM 8-mer E-score” value was -0.0877 ± 0.065. With AACACGTA the “PBM 8-mer E-score” value was 0.218 ± 0.0095. In the case of CGTGGTAA, the “PBM 8-mer E-score” value is reported as 0.215 ± 0.06. In the case of ACAAAAAA, the “PBM 8-mer E-score” value is reported as 0.249 ± 0.033. For TCGGAACA, the “PBM 8-mer E-score” value was -0.0705 ± 0.069. In the case of ACCACATC, the “PBM 8-mer E-score” value is reported as -0.0454 ± 0.028. AGTATAAG was tested, and the “PBM 8-mer E-score” value was 0.237 ± 0.042. In the case of CCCATTAA, the “PBM 8-mer E-score” value is reported as -0.0202 ± 0.017. For ATACAAGA, the “PBM 8-mer E-score” value was 0.0614 ± 0.015. ATGTTTAG was tested, and the “PBM 8-mer E-score” value was 0.222 ± 0.12. With AGCTCGTG the “PBM 8-mer E-score” value was 0.0196 ± 0.019. For GAAGAAAC, the “PBM 8-mer E-score” value was 0.241 ± 0.024. ACTCGCTA was tested, and the “PBM 8-mer E-score” value was -0.111 ± 0.17. ACGTTTGA was tested, and the “PBM 8-mer E-score” value was 0.254 ± 0.015. GCTTTTTA was tested, and the “PBM 8-mer E-score” value was 0.292 ± 0.084. In the case of AACGGCCC, the “PBM 8-mer E-score” value is reported as -0.263 ± 0.018. For ACTACTTA, the “PBM 8-mer E-score” value was 0.114 ± 0.13. AGTATATG was tested, and the “PBM 8-mer E-score” value was 0.145 ± 0.017. GGGGTGAA was tested, and the “PBM 8-mer E-score” value was 0.0293 ± 0.058. For AGCACGTC, the “PBM 8-mer E-score” value was -0.139 ± 0.096. In the case of CTATATAG, the “PBM 8-mer E-score” value is reported as 0.134 ± 0.082. In the case of GTGGCACA, the “PBM 8-mer E-score” value is reported as 0.137 ± 0.017. For AACCTAAC, the “PBM 8-mer E-score” value was 0.00712 ± 0.17. With ATCCATAC the “PBM 8-mer E-score” value was 0.15 ± 0.062. With AGTGGCCC the “PBM 8-mer E-score” value was -0.0606 ± 0.016. In the case of ATCACACA, the “PBM 8-mer E-score” value is reported as 0.251 ± 0.021. With AACGGCCA the “PBM 8-mer E-score” value was -0.0219 ± 0.0033. ATAAAGAA was tested, and the “PBM 8-mer E-score” value was 0.264 ± 0.018. For GAGTGCCC, the “PBM 8-mer E-score” value was -0.0978 ± 0.005. GATGATTA was tested, and the “PBM 8-mer E-score” value was 0.0475 ± 0.008. In the case of GCTAGAGC, the “PBM 8-mer E-score” value is reported as -0.122 ± 0.12. For CAAGAAAC, the “PBM 8-mer E-score” value was 0.177 ± 0.047. In the case of ATTCCCCA, the “PBM 8-mer E-score” value is reported as 0.209 ± 0.066. In the case of GGGCGGAC, the “PBM 8-mer E-score” value is reported as -0.19 ± 0.067. For AATAACAA, the “PBM 8-mer E-score” value was 0.271 ± 0.0084. With ATAAAGAG the “PBM 8-mer E-score” value was 0.181 ± 0.089. For AGTGCCTA, the “PBM 8-mer E-score” value was -0.109 ± 0.091. In the case of CAACAGAG, the “PBM 8-mer E-score” value is reported as -0.088 ± 0.056. In the case of ATATTCAC, the “PBM 8-mer E-score” value is reported as 0.181 ± 0.12. For GAAACATC, the “PBM 8-mer E-score” value was 0.0279 ± 0.095. With CAAATACC the “PBM 8-mer E-score” value was 0.0739 ± 0.027. For TACACCAA, the “PBM 8-mer E-score” value was -0.0765 ± 0.027. With CAAAAAAC the “PBM 8-mer E-score” value was 0.21 ± 0.017. With TAGTTATA the “PBM 8-mer E-score” value was 0.288 ± 0.068. With AGCATAAA the “PBM 8-mer E-score” value was 0.158 ± 0.013. For GCGTTTGA, the “PBM 8-mer E-score” value was -0.0646 ± 0.018. With ACACAAAA the “PBM 8-mer E-score” value was 0.208 ± 0.055. With CATAATGA the “PBM 8-mer E-score” value was 0.0649 ± 0.033. With CTATAAAC the “PBM 8-mer E-score” value was 0.144 ± 0.0027. For TACGTGCA, the “PBM 8-mer E-score” value was 0.155 ± 0.0056.
